From PubChem BioAssay (NCI)
About 83,000 compounds went through this panel and 20% of them were active in at least one assay; those are over-represented in the sample as a whole.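 Method: cells in 96-well plates; compound added at one concentration; 48 h incubation; percent growth measured; values under 10 scored active.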 Active and inactive are the calls of the source.

test system: CCRF-CEM leukemia; assay: NCI-60 one-dose screen, 48 h (100 = growth as untreated, 0 = no growth, -100 = all killed); conditions: 10 µM unless noted

SMILES	growth
O=C(NCCCN1CCOCC1)c1cccc(N2C(=O)/C(=C/c3ccc(F)cc3)SC2=S)c1	108% (inactive)
CC(C)NC1CCC(Nc2ccnc3cc(Cl)ccc23)CC1 (stereo not drawn)	-32.1% (active)
Fc1ccc(-c2nn(-c3ccccc3)cc2-c2nc3ccccc3o2)cc1	66.4% (inactive)
COc1ccc(C/C(C)=C(/c2ccc(OCCN3CCCCC3)cc2)c2ccc(OC(=O)NCc3ccccc3)cc2)cc1	-44.1% (active)
Cn1cc(-c2nonc2-c2c[nH]c3ccc(Br)cc23)c2cc(Br)ccc21	34.4% (inactive)
Cn1c(=O)c2c(nc(NC3=NS(=O)(=O)c4ccccc43)n2CC(=O)N2CCc3ccccc32)n(C)c1=O	101% (inactive)
Clc1ccc(Nc2nnc(COc3ccccc3)c3ccccc23)cc1	1.06% (active)
O=[N+]([O-])c1ccc(S(=O)(=O)N2CCN(C3=NS(=O)(=O)c4ccccc4N3c3ccccc3)CC2)cc1	125% (inactive)
CCNC(=O)c1[nH]cc(-c2ccccc2)c1-c1cc(OC)c2c(c1OC)OCO2	101% (inactive)
COCCn1c(-c2csc(-c3cn(C)c4ccc(OC)cc34)n2)cc2cccnc21	41.3% (inactive)
S=C(Nc1ccc(-c2nc(N3CCOCC3)c3cccn3n2)cc1)Nc1cccnc1	22.1% (inactive)
COc1cc(CNC(=O)CCCC/C=C/C(C)C)ccc1OCc1nnc(Nc2ccc([N+](=O)[O-])cc2)o1	78.9% (inactive)
N#CC1=C(c2ccc(Cl)cc2)Nc2c(c(-c3ccc(Cl)cc3)nn2-c2ccccc2)C12C(=O)Nc1ccc(Cl)cc12 (stereo not drawn)	35.9% (inactive)
CCOC(=O)/C=C1\S/C(=N\Nc2cc(=O)[nH]c3ccc(Cl)cc23)N(c2ccccc2)C1=O	3.19% (active)
COc1cccc(NC(=O)Cn2cc(CN3CCN(c4ccnc5cc(Cl)ccc45)CC3)nn2)c1	-45.1% (active)
COc1cc(N2C(=O)[C@H](O)C2c2ccc(SC)cc2)cc(OC)c1OC (stereo partly drawn)	3.99% (active)
CSc1nnc(-c2cnn3c2NC(c2ccccc2)C3)n1-c1ccc(C(F)(F)F)cc1 (stereo not drawn)	48% (inactive)
N=C(N)c1ccc(-c2ccc(-c3ccc(F)cc3)o2)o1	2.36% (active)
CC1=NN(c2nc(SCC(=O)Nc3nc4ccc(C)cc4s3)nc(-c3ccccc3)c2C#N)C(=O)C1	107% (inactive)
C/C(Nc1ccc(Cl)c(Cl)c1)=C1\CCOC1=O	81.5% (inactive)

SMILES	growth
N#Cc1cccc(-c2c(-c3ccc4ccccc4c3)oc3ccccc3c2=O)c1	27.6% (inactive)
CC(C)N1CCN(Cc2ccc3c(NNC(=O)c4ccccc4)nc4cc(F)ccc4n23)CC1	10.8% (inactive)
O=S(=O)(NCCCNc1nccc(-c2c(-c3ccc(F)c(O)c3)nc3occn23)n1)c1ccccc1	79.1% (inactive)
O=C1NCCC12CCN(c1c(Cl)cncc1-c1ccc(O)cc1)CC2	98.9% (inactive)
Cc1cccnc1NC(=S)Nc1ncccc1C	91.4% (inactive)
COc1ccc2c3c([nH]c2c1)C(=O)c1nc(C)ccc1C3=O	53.2% (inactive)
CC1Cc2c(Cl)ncnc2N(C)c2ccc(F)cc21 (stereo not drawn)	95.6% (inactive)
O=C1c2cc(Cl)ccc2S(=O)(=O)c2c(NCCCNCCO)nc3ccccc3c21	-22.2% (active)
O=C(c1ccc(Cl)cc1)N1CCN(c2ccnc3cc(Cl)ccc23)CC1	90.9% (inactive)
Cc1nnc(NC(=O)c2nc(S(=O)(=O)Cc3ccc(F)cc3)ncc2Cl)s1	-43.3% (active)
COc1ccc2[nH]cc(-c3nc(-c4cn(C)c5c(Cl)nccc45)cs3)c2c1	22.1% (inactive)
COc1ccc(/C(C)=C(/c2ccc(OCCCN(C)C)cc2)c2ccc(OC(=O)Cc3ccccc3)cc2)cc1	65% (inactive)
CCOc1nc(-c2ccccc2)cc2c(O)c(C(=O)NN)[nH]c(=O)c12	103% (inactive)
Cn1c(=O)c2[nH]c(N/N=C/c3ccccc3Br)nc2n(C)c1=O	104% (inactive)
Clc1ccc(Sc2cnc(-c3ccccc3)o2)cc1	99.2% (inactive)
O=C(Nc1nn(-c2ccc(Cl)cc2Cl)nc1-c1ccccc1)c1ccccc1	95.9% (inactive)
Cc1ccc(/C=N/Nc2nc(Nc3ccccc3)nc(-n3nc(C)cc3C)n2)cc1	41% (inactive)
O=C(Nc1cc(Cl)ccc1O)c1ccc(Nc2ccnc(C(F)(F)F)c2)cc1	2.44% (active)
CC(C)(C)c1cc(-c2nc3ccc(N4CCN(S(C)(=O)=O)CC4)cc3[nH]2)cc(C(C)(C)C)c1O	84.5% (inactive)

test system: MOLT-4 leukemia; assay: as above; conditions: 10 µM unless noted

SMILES	growth
O=C(NCCCN1CCOCC1)c1cccc(N2C(=O)/C(=C/c3ccc(F)cc3)SC2=S)c1	111% (inactive)
CC(C)NC1CCC(Nc2ccnc3cc(Cl)ccc23)CC1 (stereo not drawn)	69.2% (inactive)
Fc1ccc(-c2nn(-c3ccccc3)cc2-c2nc3ccccc3o2)cc1	73.7% (inactive)
COc1ccc(C/C(C)=C(/c2ccc(OCCN3CCCCC3)cc2)c2ccc(OC(=O)NCc3ccccc3)cc2)cc1	-53.2% (active)
Cn1cc(-c2nonc2-c2c[nH]c3ccc(Br)cc23)c2cc(Br)ccc21	25.1% (inactive)
Cn1c(=O)c2c(nc(NC3=NS(=O)(=O)c4ccccc43)n2CC(=O)N2CCc3ccccc32)n(C)c1=O	112% (inactive)
Clc1ccc(Nc2nnc(COc3ccccc3)c3ccccc23)cc1	-32.6% (active)
O=[N+]([O-])c1ccc(S(=O)(=O)N2CCN(C3=NS(=O)(=O)c4ccccc4N3c3ccccc3)CC2)cc1	94.9% (inactive)
CCNC(=O)c1[nH]cc(-c2ccccc2)c1-c1cc(OC)c2c(c1OC)OCO2	98.9% (inactive)
COCCn1c(-c2csc(-c3cn(C)c4ccc(OC)cc34)n2)cc2cccnc21	54.4% (inactive)
S=C(Nc1ccc(-c2nc(N3CCOCC3)c3cccn3n2)cc1)Nc1cccnc1	36.8% (inactive)
COc1cc(CNC(=O)CCCC/C=C/C(C)C)ccc1OCc1nnc(Nc2ccc([N+](=O)[O-])cc2)o1	84.2% (inactive)
N#CC1=C(c2ccc(Cl)cc2)Nc2c(c(-c3ccc(Cl)cc3)nn2-c2ccccc2)C12C(=O)Nc1ccc(Cl)cc12 (stereo not drawn)	35.1% (inactive)
CCOC(=O)/C=C1\S/C(=N\Nc2cc(=O)[nH]c3ccc(Cl)cc23)N(c2ccccc2)C1=O	21% (inactive)
COc1cccc(NC(=O)Cn2cc(CN3CCN(c4ccnc5cc(Cl)ccc45)CC3)nn2)c1	50% (inactive)
COc1cc(N2C(=O)[C@H](O)C2c2ccc(SC)cc2)cc(OC)c1OC (stereo partly drawn)	4.67% (active)
CSc1nnc(-c2cnn3c2NC(c2ccccc2)C3)n1-c1ccc(C(F)(F)F)cc1 (stereo not drawn)	41.9% (inactive)
N=C(N)c1ccc(-c2ccc(-c3ccc(F)cc3)o2)o1	8.09% (active)
CC1=NN(c2nc(SCC(=O)Nc3nc4ccc(C)cc4s3)nc(-c3ccccc3)c2C#N)C(=O)C1	99.8% (inactive)
C/C(Nc1ccc(Cl)c(Cl)c1)=C1\CCOC1=O	80.9% (inactive)

SMILES	growth
N#Cc1cccc(-c2c(-c3ccc4ccccc4c3)oc3ccccc3c2=O)c1	31% (inactive)
CC(C)N1CCN(Cc2ccc3c(NNC(=O)c4ccccc4)nc4cc(F)ccc4n23)CC1	11.7% (inactive)
O=S(=O)(NCCCNc1nccc(-c2c(-c3ccc(F)c(O)c3)nc3occn23)n1)c1ccccc1	78.2% (inactive)
O=C1NCCC12CCN(c1c(Cl)cncc1-c1ccc(O)cc1)CC2	102% (inactive)
Cc1cccnc1NC(=S)Nc1ncccc1C	60.3% (inactive)
COc1ccc2c3c([nH]c2c1)C(=O)c1nc(C)ccc1C3=O	7.34% (active)
CC1Cc2c(Cl)ncnc2N(C)c2ccc(F)cc21 (stereo not drawn)	89.2% (inactive)
O=C1c2cc(Cl)ccc2S(=O)(=O)c2c(NCCCNCCO)nc3ccccc3c21	-19% (active)
O=C(c1ccc(Cl)cc1)N1CCN(c2ccnc3cc(Cl)ccc23)CC1	87.1% (inactive)
Cc1nnc(NC(=O)c2nc(S(=O)(=O)Cc3ccc(F)cc3)ncc2Cl)s1	11.3% (inactive)
COc1ccc2[nH]cc(-c3nc(-c4cn(C)c5c(Cl)nccc45)cs3)c2c1	36.2% (inactive)
COc1ccc(/C(C)=C(/c2ccc(OCCCN(C)C)cc2)c2ccc(OC(=O)Cc3ccccc3)cc2)cc1	47.5% (inactive)
CCOc1nc(-c2ccccc2)cc2c(O)c(C(=O)NN)[nH]c(=O)c12	113% (inactive)
Cn1c(=O)c2[nH]c(N/N=C/c3ccccc3Br)nc2n(C)c1=O	98.3% (inactive)
Clc1ccc(Sc2cnc(-c3ccccc3)o2)cc1	100% (inactive)
O=C(Nc1nn(-c2ccc(Cl)cc2Cl)nc1-c1ccccc1)c1ccccc1	83.5% (inactive)
Cc1ccc(/C=N/Nc2nc(Nc3ccccc3)nc(-n3nc(C)cc3C)n2)cc1	42.3% (inactive)
O=C(Nc1cc(Cl)ccc1O)c1ccc(Nc2ccnc(C(F)(F)F)c2)cc1	19.2% (inactive)
CC(C)(C)c1cc(-c2nc3ccc(N4CCN(S(C)(=O)=O)CC4)cc3[nH]2)cc(C(C)(C)C)c1O	64.6% (inactive)
